Among all 11,000 compounds or so, about 310 (2.8%) were called active. No stated cut-off is given here; in the data, active means activity change below about -85%; inactive means the rest. This excerpt belongs to a sample that is enriched for actives.
tested on: intestinal alkaline phosphatase [Mus musculus]; experiment: mouse intestinal phosphatase enzyme activation – biochemical, luminescence, single concentration, confirmation (AID 434970); settings: purified mouse IAP, CDP-Star luminescence, 30 min, at 10 µM; activation factor: measured here: IAP activation factor, stronger effect = higher value; activity change, negative = activation: stronger effect = lower value

Compound | activation factor | activity change, negative = activation
O=C(Nc1scc(-c2ccccc2)c1C(=O)O)c1ccco1 | 0.964 | 3.6% (inactive)
Cc1nc(SCN2C(=O)c3ccccc3C2=O)n[nH]1 | 0.945 | 5.55% (inactive)
O=C(NCc1ccc2c(c1)CCO2)Nc1cccc(C(F)(F)F)c1 | 2.44 | -144% (active)
O=C(NNS(=O)(=O)c1ccc(Cl)cc1)C1CCN(Cc2ccccc2)CC1 | 1.1 | -9.8% (inactive)
COc1ccc(N2C(=O)C3CCCN3C2c2ccccc2)cc1Cl (configuration not stated) | 0.895 | 10.5% (inactive)
COc1ccc(C2C(C#N)=C(N)N(c3sc4c(c3C#N)CCCC4)C3=C2C(=O)CC(C)(C)C3)cc1OC (configuration not stated) | 0.851 | 14.9% (inactive)
Cc1ccccc1NC1=C(Cl)C(=O)OC1OC(C)C (configuration not stated) | 0.976 | 2.45% (inactive)
CCOC(=O)C1(C)/C(=N/Nc2ccccc2Cl)C(=O)C(=O)N1c1ccccc1 (configuration not stated) | 0.886 | 11.4% (inactive)
COc1cc2c(cc1OC)[C@@H](NC(=O)COc1ccccc1)[C@H](OCc1ccccc1)C2 | 1.07 | -6.55% (inactive)
COc1cccc(NS(=O)(=O)Cc2ccccc2)c1 | 0.904 | 9.6% (inactive)
CNC(=O)CCC(=O)Nc1ccc(C(=O)OC)cc1 | 0.98 | 2.05% (inactive)
O=C(NCCc1ccccc1)c1cc(-c2ccccc2)c(N2CCOCC2)s1 | 1.46 | -45.9% (inactive)
CCOC(=O)C1(CC)NC(c2ccco2)C2C(=O)N(c3ccc(C)cc3)C(=O)C21 (configuration not stated) | 1.05 | -4.65% (inactive)
COc1ccc(NC(=O)C(=O)NCCN2CCN(C(=O)C(c3ccccc3)c3ccccc3)CC2)cc1 | 1.05 | -5.05% (inactive)
COc1cccc(NC(=S)NC2CC3CCCC(C2)N3CC(C)C)c1 (configuration not stated) | 1.72 | -71.5% (inactive)
S=c1[nH]nc(CSc2nc3ccccc3s2)n1Cc1ccccc1 | 1.1 | -10.1% (inactive)
O=C(CSc1nnc(C2CC2)n1Cc1ccccc1)NCc1ccccc1 | 1.05 | -5% (inactive)
N[C@@H](Cc1ccccc1)c1nnc2sc(SCc3ccccc3)nn12 | 0.972 | 2.75% (inactive)
CC(Cc1cccs1)NC(=O)Nc1ccc(Cl)c(Cl)c1 (configuration not stated) | 0.945 | 5.6% (inactive)
Fc1ccc(CNc2nc(-c3ccco3)cc(C(F)(F)F)n2)cc1 | 0.991 | 0.9% (inactive)
CCCCC(=O)Nc1ccc(F)c(Cl)c1 | 1.05 | -5.3% (inactive)
CCS(=O)(=O)Nc1ccc(C(=O)OC)cc1 | 0.912 | 8.8% (inactive)
COC(=O)[C@H](CCSC)NC(=O)Cn1cnc(C(=O)Nc2ccc(C)c(C)c2)n1 | 0.956 | 4.35% (inactive)
CCc1cc(Cn2nc(-c3ccccc3)cc2C(=O)NCc2cccc(C(F)(F)F)c2)on1 | 2.52 | -152% (active)
Cc1ccc(CNC(N)=S)cc1 | 1.06 | -6.15% (inactive)
C#CCOCCOCCOCCNc1nc(N2CCN(C(=O)CCCCCCCCCCNC(=O)[C@H](CCCCN)n3cc(CCO)nn3)CC2)nc(N2CCN(C(=O)CCCCCCCCCCNC(=O)[C@H](CCCN=C(N)N)n3cc(C[C@@H](C)CC)nn3)CC2)n1 | 3.04 | -204% (active)

Compound | activation factor | activity change, negative = activation
C=CCn1c(SCC(=O)Nc2cc(C)ccc2OC)nnc1-c1ccco1 | 1.07 | -7.4% (inactive)
CCCN1C2CCCC1CC(NC(=O)c1cc(OC)c(OC)c(OC)c1)C2 (configuration not stated) | 0.893 | 10.7% (inactive)
CN1C(=O)CSc2ccc(NC(=O)NCCC3=CCCCC3)cc21 | 2.22 | -122% (active)
Cc1cccc(N2O[C@H]3C=CC2CCCC3)n1 | 1.02 | -2.2% (inactive)
COc1ccc(NC(=O)Nc2ccc3c(c2)C(=O)N([C@H](C)CO)C[C@H](C)[C@@H](CN(C)C(=O)Nc2ccc(C(F)(F)F)cc2)O3)cc1 | 1.69 | -68.8% (inactive)
S=C(NCc1ccccc1)Nc1cccc(Cl)c1 | 1.4 | -40.5% (inactive)
Cc1cc(C)nc(SCc2nnc(SCC(=O)Nc3ccccc3C)n2Cc2ccco2)n1 | 0.974 | 2.65% (inactive)
Cc1noc(C)c1COC(=O)C1COc2ccccc2O1 (configuration not stated) | 1.08 | -8.15% (inactive)
Cn1c(=O)c2c(nc(NC3CCCCC3)n2CC(O)COc2ccccc2)n(C)c1=O (configuration not stated) | 1.01 | -0.8% (inactive)
COc1ccc(CN2CCC(n3nccc3NC(=O)CCCc3ccccc3)CC2)cc1C | 2.4 | -140% (active)
O=C1OCCN1C(=O)[C@H]1[C@H](c2ccc([N+](=O)[O-])cc2)C(c2ccccc2)=NN1c1ccc(Br)cc1 | 0.908 | 9.2% (inactive)
NC(=O)CSc1nnc(-c2ccncc2)n1CCc1ccccc1 | 1.05 | -5.05% (inactive)
CC[C@]12c3[nH]c4ccc(OC)cc4c3CCN1C(=O)C(CC(=O)NCc1cccc(C(F)(F)F)c1)C[C@@H]2C(=O)N1CCN(C(=O)c2ccco2)CC1 (some centres not stated) | 0.989 | 1.05% (inactive)
C[C@@H]1CN([C@H](C)CO)C(=O)c2cc(NC(=O)Nc3cccc4ccccc34)ccc2O[C@H]1CN(C)Cc1ccc(C(F)(F)F)cc1 | 2.2 | -120% (active)
Cc1cccc(NC(=O)/C(=C\c2ccco2)NC(=O)c2cccs2)c1 | 0.978 | 2.15% (inactive)
c1coc(C2Nc3cccc4cccc(c34)N2)c1 | 0.307 | 69.3% (inactive)
COc1ccc(OC)c(NC2=NC3(CCCC3)N=C(N)N2)c1 | 1.22 | -21.9% (inactive)
CC(C)OC(=O)CSc1nc2cccnc2n1C1CCCCC1 | 0.982 | 1.75% (inactive)
COc1ccc(C2C(C(=O)N3CCCC3)c3cc(OC)c(OC)cc3C(=O)N2C)cc1 (configuration not stated) | 0.989 | 1.1% (inactive)
Cn1c(=O)c2c(nc(SCC(=O)N3CCCCCC3)n2C)n(C)c1=O | 1.08 | -7.85% (inactive)
NC(=O)C1CCN(c2ncnc3c(-c4ccccc4)nsc23)CC1 | 0.947 | 5.35% (inactive)
Cc1cccc(NC(=S)NC2CCSc3ccccc32)c1 (configuration not stated) | 3.43 | -242% (active)
CNC[C@H]1Oc2ccc(NC(=O)Nc3ccc4c(c3)OCO4)cc2C(=O)N([C@H](C)CO)C[C@@H]1C | 1.48 | -47.9% (inactive)
S=C(Nc1cccc(Cl)c1)NC1CC2CCCC(C1)N2C1CCCC1 (configuration not stated) | 1.44 | -44.3% (inactive)
COc1ccc(C2/C=C\CN(C(=O)OCC3c4ccccc4-c4ccccc43)CC(=O)N2Cc2cccc(F)c2)cc1 (configuration not stated) | 1.1 | -10.4% (inactive)
